SW480 rerep – DNA re-replication induction in SW480 cells. SW480 DNA re-replication, Hoechst DNA content imaging, 48 h. Potency, µM (doses to about 46.1 µM), for the others: at the highest dose re-replication activation, hits mostly activators. hit rate 1.8% among 340,000. AID 624297; further: % of control where 0% means no effect; nearly all actives have a fitted effect of over 55% in size
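Image-based DNA-content assay: after two days of treatment, nuclei were labelled with the DNA dye Hoechst and imaged, and hits were compounds raising the count of nuclei showing high fluorescence intensity.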
KB-V1 MDR tox – kills drug-selected multidrug resistant KB-V1 cells; KB-V1 MDR cells viability, CellTiter-Glo, 72 h; Potency, µM (highest dose often 46.1 µM), most hits filed as cytotoxic; hit rate 3.4% among 400,000; AID 1347076; further: on the % scale 0 is the no-effect control and ±100 the full control effect; nearly all actives have a fitted effect of over 60% in size
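Readout: CellTiter-Glo luminescence, 10 min after addition. Cells: KB-V1 MDR subline, 72 h at 37 degrees C with compound. Analysis: corrected, normalized data fitted to concentration-effect curves.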
KB-3-1 tox – kills parental KB-3-1 adenocarcinoma cells | KB-3-1 viability, CellTiter-Glo ATP luminescence, 72 h | Potency, µM (series often up to 46.1 µM), hits mostly cytotoxic | hit rate 1.4% among 400,000; further: on the % scale 0 is the no-effect control and ±100 the full control effect; nearly all actives have a fitted effect of over 60% in size
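Parental KB-3-1 viability, qHTS format: 72 h compound exposure, 37 °C; CellTiter-Glo; media-only wells and DMSO plates as controls; concentration-effect fits on corrected data.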
ELG1 repair inh – inhibitors of ELG1-dependent DNA repair in HEK293T cells; HEK293T ELG1-luciferase reporter, luminescence, 16 h; DNA damage induced by 5-fluorouridine; Potency, µM (series often up to 46.1 µM), without a hit: at the top dose activity change, negative = inhibition, usual class: inhibitors; hit rate 2.3% among 330,000; further: on the % scale 0 is the no-effect control and ±100 the full control effect; nearly all actives have a fitted effect of over 55% in size
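Overnight (16 hr) co-exposure of 2,000 cells/well to 5-fluorouridine and compound at 37 °C preceded detection. Luciferase was quantified via ONE-Glo luminescence; loss of signal denotes inhibition.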
MCF10A rerep – DNA re-replication induction in MCF 10a cells; MCF 10A DNA re-replication, Hoechst nuclear intensity, 48 h; Potency, µM (highest dose often 46.1 µM), for inactives: top-dose activity, positive = re-replication, usual class: activators; hit rate 2.9% among 350,000; AID 624296; further: % of control where 0% means no effect; nearly all actives have a fitted effect of over 50% in size
* = called active by the depositor; i = inactive; ? = inconclusive; · = not tested or not shown; [ ] = remark or other dose. Only some compounds are listed: those with a hit (about 8.2% of all), similar ones and a draw of the others. The call rests on the fitted dose curve; in most records, active means well fitted curve in the direction sought with a large enough effect; inconclusive means small, poorly fitted or top-dose-only effect, or another doubt; inactive means no such curve, though single readings can be large; an effect the other way counts as inactive or inconclusive. Potency means the concentration at half of the fitted maximal effect.

SMILES | SW480 rerep | KB-V1 MDR tox | KB-3-1 tox | ELG1 repair inh | MCF10A rerep
O=[N+]([O-])c1ccc2c(c1)nc(CO)n2Cc1ccccc1 | 23% | i | i | -5% | 7%
CC(=O)Nc1cccc(-c2csc(Nc3cc(C)ccn3)n2)c1 | -6% | 23µM* | i | ? | 0%
O=[N+]([O-])c1cc(-c2n(-c3ccccn3)c3ccccc3[n+]2-c2ccccn2)ccc1Cl | -2% | ? | i | 18µM* | -35%
COc1cccc(Nc2nc(NCCO)c3ccccc3n2)c1 | ? | ? | ? | 16µM* | ?
Cc1ccc(NC(=O)Cc2ccccc2)cc1S(=O)(=O)N1CCOCC1 | -3% | 23µM* | i | ? | 4%
O=C(OCc1cccc(Cl)c1)c1cc(S(=O)(=O)N2CCCCC2)ccc1N1CCOCC1 | 2% | ? | ? | ? | ?
CC(=O)Nc1ccc(S(=O)(=O)Nc2ccccc2C(=O)N2CCCCC2)cc1 | 11% | i | i | 1% | -24%
CC(=O)Nc1cc(-c2cccc(CO)c2)cn2c(-c3ccc(F)cc3)cnc12 | · | i | i | · | ·
Cc1ccc(S(=O)(=O)N=N/C=C2\C=CC=CN2O)cc1 | · | i | ? | · | ·
O=c1[nH]snc1N1CCOCC1 | 1% | i | i | ? | -2%
Nc1c(C(=O)Nc2ccccc2Br)sc2nc(-c3cccs3)ccc12 | · | i | i | · | ·
CC1(C(=O)NS(=O)(=O)C2CC2)CCCN(C(=O)c2cccs2)C1 (centres undefined) | · | i | i | · | ·
CCOC(=O)N1CCN(S(=O)(=O)c2ccc(C(=O)Nc3sc4c(c3C(N)=O)CCN(CC)C4)cc2)CC1 | 778% | i | ? | ? | ?
Cc1ccc(S(=O)(=O)Nc2cc(Cl)c(O)c3ncccc23)cc1 | 5.2µM* | ? | ? | ? | ?
O=C(Nc1ccc(Cl)cc1)c1csc(-c2ccccc2)n1 | 19% | ? | i | ? | 23µM*
CCCCCCCCCCCCCCCC(=O)OC(CC(=O)O)C[N+](C)(C)C (centres undefined) | 0.58µM* | i | 3.7µM* | ? | -1%
NC(=S)N/N=C/c1ccc(C23CC4CC(CC(C4)C2)C3)cc1 | 7.3µM* | i | ? | 5% | ?
O=C(C[n+]1cccc(Br)c1)c1ccc(F)cc1 | · | i | i | · | ·
CCOC(=O)N1CCN(c2ccc(S(=O)(=O)N3CCOCC3)cn2)CC1 | -10% | · | · | 12% | ?
Cc1cc2ccccn2c1C(=O)c1ccc(C#N)cc1 | 1% | ? | ? | -15% | 16%
COc1ccc(/C=C2\SC(=S)N(CCCC(=O)N3CCOCC3)C2=O)cc1 | ? | ? | 23µM* | · | ?
O=C(Nc1ccc(Oc2ccccc2)cc1)C1CCN(c2c3c(nc4ncnn24)CCC3)CC1 | 27% | ? | ? | 16µM* | ?
Cc1ccc(C)c(S(=O)(=O)N2CCCCC2CCNC(=O)C(=O)NCc2cccnc2)c1 (centres undefined) | ? | ? | i | 1% | 11%
CCN1CCc2c(OCC(=O)N3CCc4ccccc43)cccc2C1=O | · | · | · | -2% | ·
Cc1ccc(CSCCNC(=O)c2ccc(Cl)c(S(=O)(=O)N3CCOCC3)c2)cc1 | 1% | 3.7µM* | 21µM* | 23µM* | 7%
SMILES | SW480 rerep | KB-V1 MDR tox | KB-3-1 tox | ELG1 repair inh | MCF10A rerep
COc1ccccc1C(c1nnnn1CCc1ccccc1)N1CCCCCC1 (centres undefined) | ? | 16µM* | i | -13% | ?
CCCNC(=O)C1(C)CCCN(Cc2ccc(C(F)(F)F)cc2)C1 (centres undefined) | · | i | i | · | ·
NC(=O)COc1ccc(C(=O)/C=C2/C(=O)Nc3ccccc32)cc1 | 23µM* | i | i | -3% | ?
CC(C)C(=O)Nc1ccc2c(c1)nc(CCN1CCN(c3ccccn3)CC1)n2C | 8% | ? | i | -4% | 7%
Cn1c(N)c(C(C[N+](=O)[O-])c2c(F)cccc2Cl)c(=O)n(C)c1=O (centres undefined) | 16µM* | i | ? | ? | ?
CN(C)CC(C)(C)NS(=O)(=O)c1ccc(Cl)cc1 | ? | i | i | 4% | 15µM*
COc1ccc(N(CC(=O)NCc2cccs2)S(=O)(=O)c2ccc(C(C)=O)cc2)cc1 | · | i | i | · | ·
Cc1ccc(COc2ccc(CNCCCN3CCCCCC3=O)cc2)cc1 | 18µM* | i | ? | 12% | ?
CC(C)(C)CC(C)(C)N=C1Nc2cc(Cl)c(Cl)cc2N[C@]12C[C@H]1CCCC(=O)N3CC[C@@H](C2)[C@@H]13 | · | i | i | · | ·
Cc1cc(-c2nc3cccnc3s2)ccc1NS(=O)(=O)c1cccs1 | ? | i | i | ? | 5.8µM*
Brc1ccccc1-c1nnc2sc(-c3ccc4c(c3)OCCO4)nn12 | ? | ? | i | ? | 6.5µM*
O=C(/C=C/c1cn(CC(O)CN2CCCCCC2)c2ccccc12)c1ccccc1 (centres undefined) | · | i | ? | · | ·
Oc1ccc(Cl)cc1C1=Nc2ccccc2N=C(c2cccc(Br)c2)C1 | · | i | i | · | ·
CCCOc1ccc(C(=O)Nc2ccc(C)cc2[N+](=O)[O-])cc1 | -1% | i | i | ? | ?
Cc1cc(N2CCN(C/C=C/c3ccccc3)CC2)n2ncnc2n1 | -11% | 9.2µM* | i | ? | -7%
CCCSC1=N/C(=C/c2ccsc2)C(=O)N1c1ccccc1 | -8% | i | i | -26% | -5%
C=C(C(=O)c1ccccc1)C(C(=C)C(=O)c1ccccc1)c1ccc(OC)cc1 | ? | ? | ? | 16µM* | ?
CNC(=S)N1N=C(c2ccc(C)cc2)CC1c1ccc(OC)cc1 (centres undefined) | -6%[9.22 µM] | ? | ? | -25% | ?
CCOC(=O)c1cc(-c2nnc(-c3ccc(Oc4ccccc4)cc3)o2)c(C)nc1C | -12% | i | i | 23µM* | 0%
O=C(NCCC1CCCCN1S(=O)(=O)c1cccs1)C(=O)Nc1ccccc1 (centres undefined) | 3% | i | i | -4% | ?
O=C(C[C@H]1CC[C@@H]2[C@H](COC[C@@H](O)CN2Cc2ccc(Cl)cc2)O1)NCCc1ccccc1 | · | ? | i | · | ·
Oc1ccc(Cl)cc1Nc1nc(NCC2CCCO2)c2ccccc2n1 (centres undefined) | ? | i | i | · | 23µM*
